Shown are actives, neighbours in structure and some others; about 6.3% of the full set was active somewhere.
ATXN2 expr inh – reduces ATXN2 reporter expression in HEK-293 cells; Potency, µM (top dose mostly 57 µM), inactives show at the highest dose activity change, negative = inhibition, usual class: inhibitors; 360,000 tested, 0.72% active; HEK-293 ATXN2-luciferase reporter, luminescence, 24 h; note: % is set by controls: 0 for no effect and ±100 for the full control effect; nearly all actives have a fitted effect of over 55% in size
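qHTS (up to 57 uM final) was run with 24 h compound exposure of reporter cells at 37 °C. Each well was multiplexed: SteadyGlo luminescence measured ATXN2-luciferase expression after a fluorogenic Gly-Phe-AFC viability readout (25 uM final).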
RORgamma inh – blocks mouse ROR gamma transcriptional activity; P51450; Potency, µM (top dose mostly 53.6 µM), for the others: at the highest dose activity change, negative = inhibition, usual class: inhibitors; 310,000 tested, 5.4% active; Drosophila S2 Gal4-RORgamma UAS-luciferase reporter, 20 h; note: % is set by controls: 0 for no effect and ±100 for the full control effect; nearly all actives have a fitted effect of over 60% in size
Target sequence (P51450 whole entry, looked up, the tested form may be a part): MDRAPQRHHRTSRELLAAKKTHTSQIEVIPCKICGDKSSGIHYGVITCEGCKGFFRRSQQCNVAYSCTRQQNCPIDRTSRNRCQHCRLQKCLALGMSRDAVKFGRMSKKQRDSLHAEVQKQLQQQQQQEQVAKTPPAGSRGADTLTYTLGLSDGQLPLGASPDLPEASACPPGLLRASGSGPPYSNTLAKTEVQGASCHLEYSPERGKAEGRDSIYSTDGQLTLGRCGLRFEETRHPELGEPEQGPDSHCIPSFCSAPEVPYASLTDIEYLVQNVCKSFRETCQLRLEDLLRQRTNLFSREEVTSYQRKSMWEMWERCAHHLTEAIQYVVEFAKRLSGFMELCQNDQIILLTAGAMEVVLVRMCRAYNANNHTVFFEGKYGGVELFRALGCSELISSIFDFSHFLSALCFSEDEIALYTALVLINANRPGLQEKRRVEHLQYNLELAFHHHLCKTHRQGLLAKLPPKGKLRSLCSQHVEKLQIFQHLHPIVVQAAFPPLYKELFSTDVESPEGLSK
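Read-out: Photinus luciferase luminescence; inhibitors lower reporter signal. Insect Schneider cells with Gal4-ROR gamma fusion under metallothionein promoter, UAS reporter; 700 uM final copper sulfate induction, 20 hr, ambient temperature.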
HepG2 viability – counter-screen for TGF-b inhibitors: cytotoxicity in HepG2 cells; HepG2 CAGA-GFP viability, ATP luminescence, 18 h; Potency, µM (series often up to 46.1 µM), inactives show at the highest dose activity change, negative = cytotoxicity, usual class: cytotoxic; 410,000 tested, 0.76% active; AID 588856
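HepG2 CAGA-GFP cells (1000/well, DMEM with 1% FBS) received compound, then TGF-beta at 500 pg/mL final, and were incubated 18 hours at 37 degrees C. Viability was read by CellTiter-Glo luminescence. Media-only wells were set as complete cell-killing and DMSO as no toxicity.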
TGFb SMAD3 inh – inhibitors of TGF-b signaling | HepG2 CAGA-GFP TGF-b/SMAD3 reporter, GFP fluorescence, 18 h; TGF-beta stimulated, 500 pg/mL final | Potency, µM (top dose mostly 46.1 µM), for inactives: at the top dose activity, negative = inhibition, actives largely listed as inhibitors | 410,000 tested, 1.2% active; note: % is set by controls: 0 for no effect and ±100 for the full control effect; nearly all actives have a fitted effect of over 65% in size
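HEPG2 CAGA-GFP reporter cells (1000/well, DMEM with 1% FBS) received compounds, then recombinant TGF-beta at 500 pg/mL final for 18 hours at 37 degrees C. Per-cell GFP summed per well was normalised to unstimulated and stimulated DMSO controls before curve fitting.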
VP16 counter – Gal4-VP16 reporter inhibition counter-screen. Drosophila S2 Gal4-VP16 UAS-luciferase, luminescence, 20 h. Potency, µM (top dose mostly 53.6 µM), without a hit: at the highest dose activity, negative = inhibition, hits mostly inhibitors. 310,000 tested, 3.5% active;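 note: Gal4-VP16 expression switched on by copper sulfate through the metallothionein promoter; % is set by controls: 0 for no effect and ±100 for the full control effect; nearly all actives have a fitted effect of over 50% in size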
ATXN viability – reduces viability in counter-screen for ATXN expression inhibitors; Potency, µM (titrated, usually from 56.7 µM), usual class: cytotoxic; 400,000 tested, 0.49% active; S2 cells (HEK-293 line with an ATXN2-luciferase reporter) viability, CellTiter-Fluor protease fluorescence, 24 h; note: nearly all actives have a fitted effect of over 40% in size
* marks the source's active call; other numbers are inactive results; i = inactive; ? = inconclusive; . = not tested or not shown; [ ] = remark or other dose. Calls come from the whole dose curve; as a rule, active = well fitted curve in the direction sought with a large enough effect; inconclusive = small, poorly fitted or top-dose-only effect, or another doubt; inactive = no such curve, though single readings can be large; an effect the other way counts as inactive or inconclusive. Potency is the fitted concentration of half-maximal effect.

SMILES | ATXN2 expr inh | RORgamma inh | HepG2 viability | TGFb SMAD3 inh | VP16 counter | ATXN viability
O=C(Nc1nnc(-c2cccnc2)o1)c1cccc(Cl)c1 | -21% | 0.5µM* | -32% | ? | 0.71µM* | ?
CCOc1ccc(NC(=O)c2ccc(NC(=S)NC3CCCCC3)cc2)cc1 | -37% | -45% | 18µM* | ? | ? | ?
Cc1cc(SCC#N)n2nc(C)c(-c3ccccc3)c2n1 | 3% | 1.3µM* | -23% | 16% | 2.5µM* | i
Cc1ccc(C)c(/C=N/NC(=S)NC(C)C)c1 | -11% | 2.2µM* | 18% | -3% | 3.2µM* | i
CC(C)=N/N=C1\NC(=O)C(C)S1 (stereo not drawn) | . | 11µM* | 3% | 18% | ? | i
Clc1ccc(-c2cc(-c3nnc4n3CCCCC4)c3ccccc3n2)cc1 | -26% | ? | 22% | 7% | 3.2µM* | i
COc1cccc(NC(=O)CNC(=O)c2ccccc2)c1 | 34% | 40% | 0% | 12% | 20% | i
O=C(/C=C/c1c(F)cccc1Cl)c1ccc(O)cc1 | 24% | ? | -59% | ? | 3% | i
O=C(NCc1ccccc1F)C1CCN(Cc2cc3ccccc3n2Cc2cccc(Cl)c2)CC1 | 8% | . | -25% | -10% | . | i
COc1cc2c(cc1OC)CN(C(=S)Nc1ccccc1Cl)CC2 | -15% | ? | -5% | ? | -13% | i
COC(=O)c1ccc(/C=C/C(=O)O)cc1 | . | -27% | 4% | -4% | -24% | i
CCOC(=O)C(Sc1nnc(-c2ccncc2)o1)C(C)=O (stereo not drawn) | -6% | 5µM* | -2% | 20% | 4.5µM* | i
O=C(NCC(c1ccco1)N1CCc2ccccc21)C(=O)Nc1ccccc1F (stereo not drawn) | -12% | . | -17% | ? | . | i
COc1ccc(NC(=S)NCc2ccccn2)cc1OC | 3%[11.3 µM] | ? | -2% | 0% | ? | i
CC(=O)Nc1ccc(NC(=O)CSc2nc3ccccc3o2)cc1 | 18% | 16% | 5% | -6% | -2% | i
COc1cccc(/C=C/C(=O)c2ccc(NC3=NCCCS3)cc2)c1 | ? | ? | -45% | ? | 5% | .
O=C(NCc1ccccc1Cl)[C@H]1CCCN1C(=O)[C@H]1CCCN1C(=O)c1ccccc1 | 19% | . | . | . | . | ?
O=C(N/N=C/c1cc(Br)cc([N+](=O)[O-])c1O)c1ccc(NC(=O)c2ccc(F)cc2)cc1 | ? | 8.9µM* | 0% | 10% | 11µM* | i
CCOc1ccc(NC(=S)NCc2ccco2)cc1 | 29% | 14µM* | 11% | 8% | ? | ?
COc1ccccc1NC(=S)N1CCN(c2ccccc2F)CC1 | . | ? | 19% | 4% | ? | ?
C[C@H]1CN([C@@H](C)CO)C(=O)CCCn2nncc2CO[C@H]1CN(C)C(=O)Nc1ccnc(N2CCOCC2)c1 | -19% | . | -9% | -5% | . | i
Cc1ccc(NC(=S)NCc2ccccc2)cc1C | 18% | . | -9% | 1% | . | .
CCc1c(C)nc2c(-c3ccccc3)c(C)[nH]n2c1=O | -3% | 11µM* | -17% | -1% | ? | i
CN(C)c1ncnc2c1ncn2[C@H]1CN(Cc2ccc(-c3ccccc3)cc2)C[C@@H](CO)O1 | -2% | . | -21% | -19% | . | i
CC(=O)CSc1cc(C)nc2c(-c3ccccc3)c(C)nn12 | -9% | ? | -10% | 3% | -17% | i
Cc1cccc(NC(=S)NC(=O)c2ccc(Br)o2)c1C | . | 3.5µM* | -3% | ? | ? | i
S=C(Nc1ccccc1Cl)NC1CCC(NC(=S)Nc2ccccc2Cl)CC1 (stereo not drawn) | -25% | -31% | 2% | 9% | 0% | i
CC[C@@H]1Cn2c(c3nc(-c4cc(Cl)cc(Cl)c4Cl)nc-3n(C)c2=O)N1 | . | 8.9µM* | . | . | ? | .
